Test results from article PMC4336329 (PLoS ONE, 2015).
The whole screen tested about 310,000 compounds, of which about 14,000 (4.5%) showed an effect of 50% or more. Effects have a minus sign here. The full list was thinned out, with strong results kept by preference.

Each compound was assayed against human ether-à-go-go-related gene (hERG) potassium channel (human, UniProt Q12809) (assay: primary screen, population patch clamp on CHO cells stably expressing hERG; higher = less effect of the substance).
Chain of human ether-à-go-go-related gene (hERG) potassium channel (Q12809 whole entry, looked up): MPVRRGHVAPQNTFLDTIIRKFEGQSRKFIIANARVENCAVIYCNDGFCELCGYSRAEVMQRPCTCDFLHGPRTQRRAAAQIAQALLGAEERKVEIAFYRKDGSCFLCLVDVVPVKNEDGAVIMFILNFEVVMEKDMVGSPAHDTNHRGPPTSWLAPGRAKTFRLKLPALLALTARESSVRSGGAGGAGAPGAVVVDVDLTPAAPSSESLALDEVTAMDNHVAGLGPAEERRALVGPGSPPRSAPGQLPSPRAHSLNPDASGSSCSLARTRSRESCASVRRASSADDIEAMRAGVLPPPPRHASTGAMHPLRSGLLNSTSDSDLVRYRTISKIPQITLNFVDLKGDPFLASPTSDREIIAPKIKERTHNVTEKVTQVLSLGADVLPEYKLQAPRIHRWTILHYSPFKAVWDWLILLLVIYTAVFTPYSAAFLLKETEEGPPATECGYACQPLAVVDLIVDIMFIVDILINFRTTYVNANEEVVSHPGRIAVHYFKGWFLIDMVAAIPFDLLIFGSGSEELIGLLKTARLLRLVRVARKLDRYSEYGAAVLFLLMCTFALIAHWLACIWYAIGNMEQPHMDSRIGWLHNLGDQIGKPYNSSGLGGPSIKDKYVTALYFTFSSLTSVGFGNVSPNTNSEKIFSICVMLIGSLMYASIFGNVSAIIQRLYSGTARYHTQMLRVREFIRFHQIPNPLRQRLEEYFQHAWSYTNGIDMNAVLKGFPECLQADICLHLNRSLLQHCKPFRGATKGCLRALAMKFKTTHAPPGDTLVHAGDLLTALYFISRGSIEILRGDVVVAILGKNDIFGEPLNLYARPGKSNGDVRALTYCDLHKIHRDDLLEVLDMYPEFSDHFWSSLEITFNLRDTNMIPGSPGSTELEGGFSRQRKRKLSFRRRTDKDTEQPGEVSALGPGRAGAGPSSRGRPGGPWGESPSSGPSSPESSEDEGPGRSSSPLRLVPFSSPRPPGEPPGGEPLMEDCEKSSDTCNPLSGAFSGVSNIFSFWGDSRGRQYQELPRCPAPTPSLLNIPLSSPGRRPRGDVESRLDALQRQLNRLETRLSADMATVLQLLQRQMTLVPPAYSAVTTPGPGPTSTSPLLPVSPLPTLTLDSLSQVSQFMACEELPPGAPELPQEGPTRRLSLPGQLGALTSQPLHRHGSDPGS
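Also: peak tail current of the secondary pulse compared with the same well before compound.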

Row | SMILES | hERG current change (%, negative = inhibition) at 10uM [%]
1 | Cc1nc2cc(-c3ccccc3)nn2c(C)c1CCC(=O)NCc1ccco1 | -37.4
2 | NS(=O)(=O)c1ccc(NC(=O)COC(=O)CSc2n[nH]c(-c3ccccc3)n2)cc1 | 12
3 | Cn1c(=O)oc2cc(S(=O)(=O)N3CCC(C(=O)NCc4ccccc4)CC3)ccc21 | -6.54
4 | COc1cccc(CN2CC(C(=O)NCCCc3ccc(C)cc3)CCC2=O)c1 (stereo not shown) | -28.4
5 | CCCNc1ncnc2sc(C)c(C)c12 | -1.05
6 | Cc1ccc(-n2ncc3c2CC(C)(C)CC3NC(=O)c2cc[n+]([O-])cc2)cc1 (stereo not shown) | -75.4
7 | O=C(c1ccc(Cl)cc1)C1CCCN(C(=O)c2csnn2)C1 (stereo not shown) | 0.734
8 | CCOC(=O)c1c(C)n(Cc2ccccc2)c2ccc(O)cc12 | 4.43
9 | CCCCc1nc(NCc2ccccc2)c(C#N)c2c1COC(C)(C)C2 | 12.9
10 | CS(=O)(=O)N(CC(=O)N1CCN(Cc2ccccc2)CC1)c1ccc(F)cc1 | -3.35
11 | Oc1c(-c2cc(-c3ccco3)[nH]n2)ccc2ccccc12 | 13.7
12 | C/C(=N\OCC(=O)NCC(F)(F)F)c1cc2ccccc2o1 | -1.58
13 | COc1cccc(CN(C)CC2CCCN(CCc3ccc(Cl)cc3)C2)c1OC (stereo not shown) | -74.5
14 | COc1ccc(CCn2c(=N)c(C(=O)N3CCN(C)CC3)cc3c(=O)n4ccccc4nc32)cc1 | -76.2
15 | O=C(c1cccc(S(=O)(=O)N2CCCC2)c1)N1CCN(c2ccccc2F)CC1 | -18.1
16 | O=C(NCC1CCCN(Cc2ccc3nonc3c2)C1)c1cccc(C(F)(F)F)c1 (stereo not shown) | -61.5
17 | O=[N+]([O-])c1ccc(S(=O)(=O)Nc2ccc3c(c2)OCCO3)cc1 | 3.95
18 | C=CCNCCOc1c(C)cc(C)cc1Cl.O=C(O)C(=O)O | -21.2
19 | CC(Cc1n[nH]c(=S)n1N)c1ccccc1 (stereo not shown) | 19.8
20 | COC(=O)c1c(NC(=O)CN2CCN(Cc3ccc4c(c3)OCO4)CC2)sc(C)c1C.O=C(O)C(=O)O | -28.9
21 | Brc1nc(-c2ccccc2)nc(-c2ccccc2)c1Br | -5.38
22 | CC(=O)c1c(C(C)=O)c(C)n(C2CCCCC2)c1C | 2.97

Row | SMILES | hERG current change (%, negative = inhibition) at 10uM [%]
23 | O=C(NC1CCCN(Cc2ccc(Cl)cc2)C1)c1cnc2ccccn2c1=O (stereo not shown) | -21.8
24 | O=C1CCCN1CCCn1cnc2c([nH]c3ccc(F)cc32)c1=O | -42.2
25 | O=C(CSc1ccc2nnc(-c3cccnc3)n2n1)Nc1ccc(F)cc1 | -31.5
26 | CN1CCN(NC(=O)c2cc(-c3cccc(Cl)c3)nc3ccccc23)CC1 | -35.9
27 | O=C(CON=C1c2ccccc2-c2ccccc21)NC12CC3CC(CC(C3)C1)C2 | -7.23
28 | NC(=O)c1cccc([N+](=O)[O-])c1 | 5.64
29 | O=C(NCCc1ccccn1)c1cc(-c2ccccc2Cl)nc2ccccc12 | -2.8
30 | Cc1ccc(C(=O)CN(CCCC(N)=O)S(=O)(=O)c2ccc([N+](=O)[O-])cc2)cc1 | -66.7
31 | CCOC(=O)C1(Cc2cccc(OC)c2)CCN(C(C)COC)CC1 (stereo not shown) | 5.9
32 | O=C(COC(=O)c1cnccn1)c1ccc(Cl)cc1 | 24.4
33 | O=C(Nc1ccc2c(c1)CCC2)Nc1ccccc1F | -61.6
34 | C/C(=N\NC(N)=S)C1C2C3CC4C5CC(C42)C1C53 (stereo not shown) | -10
35 | COc1ccc(C(=O)Nc2ccc(NC(=O)C(C)C)nc2)cc1 | 18.9
36 | CCCCNC(=O)c1ccc(CS(=O)(=O)c2ccc(OC)cc2)o1 | -7
37 | CCCn1c(=N)n(CCOc2ccc(OC)cc2)c2ccccc21 | -59.5
38 | C=CCNC(=O)/C(=C/c1cccc([N+](=O)[O-])c1)NC(=O)c1ccccc1 | -31.2
39 | CCN1CCC[C@H]1CNC(=O)c1c(OC)ccc(Br)c1OC.Cl | -12.2
40 | COc1ccc(CCNC(=O)C2CCC(=O)N(C3CCCCCC3)C2)cc1 (stereo not shown) | 8.9
41 | COc1cccc(NC(=O)CSc2nc3c(sc4ccccc43)c(=O)n2CCN(C)C)c1.Cl | -65.5
42 | Cc1nn(CC(=O)Nc2ccc3c(c2)nc(CN2CCCC2)n3C)c(=O)c2ccccc12 | -13.4
43 | COC(=O)c1sc2nc(N)c(C#N)cc2c1N | 31.1
